From PubChem BioAssay AID488922 (Johns Hopkins Ion Channel Center, 2010)
In all, about 310,000 compounds went through this assay and about 3,800 (1.2%) were called active. The sample holds actives, similar compounds and a random draw of the others, so the mix is not that of the screen.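 How the source made its calls: active means ratio B-score over 3 SD below the library mean, with starting fluorescence within 5 SD of its mean; inactive means the rest, inconclusive results apart.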

What follows are compounds tested against Potassium channel subfamily K member 9 (Homo sapiens) (UniProt Q9NPC2) (assay: blockers of human TASK-3 (KCNK9) channel – HEK293 cells, thallium flux, primary screen (AID 488922;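 on B-score: negative B-score means less thallium flux so channel inhibition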)). Details: HEK293 KCNK9, FluxOR thallium flux fluorescence, at 10 µM; hits give low values.
Chain of Potassium channel subfamily K member 9 (Homo sapiens) (Q9NPC2 whole entry, looked up): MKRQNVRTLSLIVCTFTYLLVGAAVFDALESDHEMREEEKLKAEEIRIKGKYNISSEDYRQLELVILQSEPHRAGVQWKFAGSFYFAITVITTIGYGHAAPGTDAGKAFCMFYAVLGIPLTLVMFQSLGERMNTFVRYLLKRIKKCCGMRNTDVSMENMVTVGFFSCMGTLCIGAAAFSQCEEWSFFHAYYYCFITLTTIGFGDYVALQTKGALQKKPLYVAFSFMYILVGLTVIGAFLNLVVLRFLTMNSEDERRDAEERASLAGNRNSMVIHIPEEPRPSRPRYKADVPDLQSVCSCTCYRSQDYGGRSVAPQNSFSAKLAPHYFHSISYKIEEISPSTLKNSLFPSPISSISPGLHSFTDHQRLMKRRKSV

SMILES | B-score
CC1(C)C(C=C(Cl)Cl)C1C(=O)N(Cc1ccc(Cl)cc1)C1CCS(=O)(=O)C1 (stereo not given) | inactive
O=C(COc1ccc(Cl)cc1Cl)NCCCNC(=O)c1cnccn1 | inactive
CCOc1ccc(NC(=O)N(CCC(C)C)C(C)c2ccco2)cc1 (stereo not given) | -7.13 (active)
Cc1c(CCC(=O)O)c(=O)oc2c(C)c(OCc3ccccc3Cl)ccc12 | inactive
O=C(N/N=C/c1cccnc1)c1cc2ccccc2cc1O | inactive
COc1cccc(CN2CCNC(=O)C2CC(=O)N(C)CCc2ccccn2)c1 (stereo not given) | inactive
O=C(Nn1cnnc1)c1cc(Cl)ccc1Cl | inactive
Cn1c(=O)n(C)c2cc(C(=O)Nc3ccc(Br)cc3)ccc21 | inactive
Cc1nc(N2CCN(c3ccccn3)CC2)c2c(C)c(C(=O)Nc3ccc(F)c(Cl)c3)sc2n1 | -10.3 (active)
Cc1ccc(NC(=O)NC(=O)c2ccccc2)cc1F | inactive
CC(C)(C)n1nnnc1C(c1cccs1)N(Cc1cccnc1)CC1CCCO1 (stereo not given) | inactive
CC1CCCN(C(C(=O)Nc2ccc(C(C)C)cc2)c2ccc3c(c2)OCO3)C1 (stereo not given) | -7.66 (active)
CC1=NN(C(=O)c2ccc(Br)cc2)C(O)(c2ccccc2)C1 (stereo not given) | inactive
CC(C)C(c1nnnn1CCc1ccccc1)N1CCN(C(=O)c2ccco2)CC1 (stereo not given) | inactive
CCC(C)(C)n1nnnc1C(c1cccs1)N1CCN(c2nc3ccccc3s2)CC1 (stereo not given) | -9.04 (active)
N#C/C=C/N1CCN(Cc2ccc3c(c2)OCO3)CC1 | inactive
N#Cc1ccc(C(c2nnnn2CCc2ccccc2)N2CCCCCC2)cc1 (stereo not given) | -7.47 (active)
COc1ccc(C)cc1NC(=O)CNCc1cccs1 | inactive
Cc1ccc(CSCC(=O)N(C)CC(=O)Nc2ccc(C)cc2)cc1 | inactive
CCOc1ccc(/C=N/NC(=O)CSc2ccccn2)cc1O | inactive
CCSC1=NCCN1C(=O)c1ccc(S(=O)(=O)N(CC)CC)cc1 | inactive
COc1cccc(-c2cc(C(=O)N3CCN(c4ccccc4OC)CC3)no2)c1 | inactive
CCCCn1c(=O)c(C(C)=O)c(O)c2ccccc21 | inactive
CCOC(=O)c1sc(=NC(=O)c2ccc(Br)cc2)n(C)c1C | inactive
N#Cc1c(NC(=O)CCCN2C(=O)c3ccccc3C2=O)oc(-c2ccccc2)c1-c1ccccc1 | inactive

SMILES | B-score
CC(CC(=O)O)CC(=O)NNC(=O)c1cccc(Br)c1 (stereo not given) | inactive
CCCCn1c(N)c(N(CC(C)C)C(=O)c2cccc(S(=O)(=O)N3CCN(C(C)=O)CC3)c2)c(=O)[nH]c1=O | inactive
O=[N+]([O-])c1c(NCCO)cc(Sc2nc3ccccc3s2)c2nonc12 | inactive
O=C(Nc1ccccc1N1CCN(c2ccccc2)CC1)c1cccc(F)c1 | inactive
O=C(O)c1ccccc1C(=O)Nc1ccccc1[N+](=O)[O-] | inactive
COc1ccccc1N1CCN(c2ncnc3sc(C)c(-c4ccccc4)c23)CC1 | -16.5 (active)
COc1ccc(-c2nc(N)ncc2-c2ccc(Cl)cc2)c(O)c1 | inactive
COc1cccc(NC(=O)c2ccc(Cn3cc([N+](=O)[O-])cn3)o2)c1 | inactive
CC1CCCCC1NC(=O)COC(=O)Cc1ccc(Br)cc1 (stereo not given) | inactive
CC1=CC(=C(C#N)c2nc3ccccc3s2)C=C(C)N1c1ccc(F)cc1F | inactive
CC1=NN(c2cccc(Cl)c2)C(=O)C12CC(C)=C(C)CS2 (stereo not given) | -11.1 (active)
O=C(CCc1nnc2ccc(NCc3ccccc3Cl)nn12)NCC1CCN(C2CCCC2)C1 (stereo not given) | inactive
CC(Sc1nc2cc(Cl)ccc2s1)C(=O)Nc1ccc2c(c1)OCO2 (stereo not given) | -7.35 (active)
COc1cc(/C=C/C(=O)O)cc(S(=O)(=O)Nc2ccccc2C(=O)NCCc2ccccc2)c1OC | inactive
O=C(CN1CCN(c2ccc(F)cc2)CC1)Nc1ccccc1 | inactive
Cc1ccc(CSc2nsc(C)c2C#N)cc1 | inactive
COc1ccc(C(=O)NN2C(=O)C3C(c4ccccc4)C=CC(c4ccccc4)C3C2=O)cc1 (stereo not given) | -8.93 (active)
COc1ccccc1C(=O)NN1C(=O)C2C3C=CC(O3)C2C1=O (stereo not given) | inactive
O=C(Nc1ccc(Cl)cc1)C1c2cccc[n+]2CC(=O)N1Cc1ccc2c(c1)OCO2 (stereo not given) | inactive
COc1ccccc1C(=O)Nn1cnnc1 | inactive
CCCn1c(CCNc2nc(-c3ccc(OC)cc3)cs2)nc2ccccc21 | inactive
COc1cccc(CNC(=O)C(=O)NCCC2CCCCN2S(=O)(=O)c2ccc(C)cc2)c1 (stereo not given) | inactive
COc1ccc(C(=O)N2CCc3cc(OC)c(OC)cc3C2c2cccc([N+](=O)[O-])c2)cc1 (stereo not given) | -15.3 (active)
COc1cc(OC)cc(C(=O)OCC(=O)Nc2sccc2C(N)=O)c1 | inactive
O=c1oc2ccccc2cc1-c1csc(Nc2ccc(O)cc2)n1 | inactive

SMILES | B-score
COc1cccc(NC(=S)NCCCN2CCOCC2)c1 | inactive
COc1ccc(-c2nc3n(c(=O)c2C#N)CCS3)c(OC)c1 | inactive
COc1ccc(Cl)cc1NC(=O)COC(=O)C(CC(C)C)N1C(=O)C2CC=CCC2C1=O (stereo not given) | inactive
CCc1ccc(-c2cc(C(=O)NN3CCN(C)CC3)c3ccccc3n2)cc1 | inactive
Cc1ccccc1C(=O)Nc1ccccc1Sc1ccccc1 | inactive
CC(=O)N1CCN(c2ccccc2NC(=S)NC(=O)c2cc3ccccc3o2)CC1 | inactive
O=S(=O)(Cc1noc(-c2ccc(OC(F)(F)F)cc2)n1)c1ccc(F)cc1 | inactive
CN(CC(=O)Nc1ccc(S(=O)(=O)N2CCCC2)cc1)Cc1ccc(Cl)c(Cl)c1 | inactive
Cc1ccc(Cn2cc(C(=O)NN)c(=O)c3ccc(F)cc32)cc1 | inactive
CNC(=O)C(=O)N/N=C/c1ccccn1 | inactive
CS(=O)(=O)N(CC(=O)Nc1ccc(F)cc1)C1CCCCC1 | inactive
CCO[C@H]1OC(C(=O)NCc2ccccc2)=C[C@@H](c2coc3ccccc3c2=O)[C@@H]1CCCO | inactive
CCC(=O)Nc1nnc(S(=O)(=O)N2CCCc3ccccc32)s1 | inactive
Cc1c(C(=O)N2CC(C)OC(C)C2)sc2nc(-c3ccccc3)cn12 (stereo not given) | inactive
Cc1cccc(C(=O)Nc2ccccc2N2CCN(c3ccc(F)cc3)CC2)c1 | -9.31 (active)
CCOc1ccc(C(C)C)cc1S(=O)(=O)n1nc(C)cc1C | -10.1 (active)
Cc1ccc(C2(C)NC(=O)N(CC(=O)Nc3ccccc3C(=O)N3CCCCC3)C2=O)cc1 (stereo not given) | inactive
COC(=O)c1cc(NC2c3ccccc3C(=O)N2c2ccc(Cl)cn2)cc(C(=O)OC)c1 (stereo not given) | -8.59 (active)
Cn1c(C(=O)OC(C(=O)NC2CCCCC2)c2ccccn2)cc2sccc21 (stereo not given) | inactive
Cc1ccc2cccc(OCCCOc3ccccc3CO)c2n1 | inactive
CN1C2CCC1/C(=C\c1ccccc1Cl)C(=O)/C2=C\c1ccccc1Cl | -8.6 (active)
Cc1c(/C=N\NC(=O)c2cc3ccccc3o2)c2ccccc2n1C | -6.85 (active)
CN(Cc1ccccn1)Cc1nc(-c2ccc(Cl)cc2)no1 | inactive
CC(/C=N/NC(=O)c1ccncc1)=C\c1ccco1 | inactive
COc1ccc(-c2csc(NC(=O)COC(=O)c3ccc(Br)o3)n2)cc1 | inactive
